# Where “and” joins values, the source holds several entries; their conditions need not be identical. Equal entries are not always repeated. Values without a mark were called inactive. Inconclusive results are not listed. A call without a number means that no potency is given here. Calls of active or inactive are those of the source. Unless noted, calls come from the whole dose curve; as a rule, active = well fitted curve in the direction sought with a large enough effect; inconclusive = small, poorly fitted or top-dose-only effect, or another doubt; inactive = no such curve, though single readings can be large; an effect the other way counts as inactive or inconclusive.
# What was measured:
# [1] = Cell Viability - Jurkat (AID 426;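 active = dose-dependent loss of cell ATP signal giving a full or clear fitted curve, ranked by lower potency value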;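 note: potency is the fitted concentration of half-maximal effect; cells exposed to compound for 40 hours at 37 °C before ATP read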); conditions: qHTS
# In short: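 Cytotoxicity taken as drop in cellular ATP (CellTiter-Glo luminescence, 20 min room temperature) after 40 hr, 37C treatment of 5000 Jurkat Clone E6-1 cells per well; concentration-response fitted with Hill equation for AC50.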
# [2] = Cell Viability - HepG2 (AID 433; calls by dose curve;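 note: potency is the fitted concentration of half-maximal effect; potency for ATP loss meaning cytotoxicity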); conditions: qHTS
# In short: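 In this qHTS format, a 40 h, 37 °C compound incubation of HepG2 cells in complete medium precedes a 20 min CellTiter-Glo step at room temperature. Tamoxifen and doxorubicin serve as positive controls; Hill-equation fits yield AC50.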
# [3] = Cell Viability - MRC5 (AID 434; calls by dose curve;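 note: potency is the fitted concentration of half-maximal effect; cells exposed to compound for 40 hours at 37 °C; potency reflects cytotoxicity seen as loss of intracellular ATP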); conditions: MRC5 lung fibroblast viability, qHTS
# In short: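 Decrease in intracellular ATP, quantified by luciferase light output, reflects compound toxicity toward MRC5 cells exposed for 40 hr in complete culture medium. Concentration-response curves, scaled between DMSO and 100 uM tamoxifen, gave AC50 values.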
# [4] = Cell Viability - H-4-II-E (AID 543); note: nearly all actives have a fitted effect of over 35% in size; note: potency is the fitted concentration of half-maximal effect
# In short: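 CellTiter-Glo luminescence (intracellular ATP) measured after 40 h compound exposure at 37 °C in H-4-II-E rat hepatoma cells seeded at 1500/well. Values are AC50s fitted with the standard Hill equation.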
# [5] = Cellular Toxicity (caspase-3) Jurkat (AID 655); conditions: Jurkat caspase-3 activation, luminescence; caspase-3 activation: at 92.2 µM (top of the series), DMSO = 0%, tamoxifen = 100%;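 note: cells exposed to compound for 16 h at 37 °C before reading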
# In short: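 qHTS in human Jurkat T-cell leukemia line: 16 hr compound treatment at 37 °C, caspase-3/7 activity measured by Caspase-Glo luminescence. AC50 derived from Hill equation.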
# [6] = Cellular Toxicity (caspase-3) SHSY5Y (AID 657)
# In short: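 Readout: caspase-cleaved peptide-aminoluciferin substrate driving luciferase light in SH-SY5Y neuroblastoma cells after 16 h treatment. Response normalized to DMSO and 10 uM staurosporine controls.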
# [7] = Cellular Toxicity (caspase-3) BJ (AID 658); conditions: Potency: caspase-3 activation
# In short: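 Plated BJ cells (1000/well) rested 5 hr, received compound for 16 hr at 37 °C, then Caspase-Glo 3/7 reagent for 1 hr at room temperature before luminescence reading.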
# [8] = Cellular Toxicity (caspase-3) MRC-5 (AID 659)
# In short: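 Apoptosis readout in MRC-5 cells: luciferase light generated after caspase 3/7 cleaves a peptide-aminoluciferin substrate, measured post 16 hr compound incubation at 37 °C.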
# [9] = Cellular Toxicity (caspase-3) Mesangial (AID 660); conditions: mesangial cells, normalized: DMSO 0%, 100 µM tamoxifen 100%; at 91.7 µM (top of the series);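 note: combined caspase 3 and 7 activity read by Caspase-Glo luminescence; cells exposed to compound for 16 h before the caspase read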
# In short: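 Caspase 3/7 activation measured by Caspase-Glo 3/7 luminescence (20 min, room temperature) following 16 h exposure of mesangial cells (1000/well); AC50 from Hill-equation fit, normalized to DMSO and 100 uM tamoxifen.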
# [10] = Cellular Toxicity (caspase-3) SK-N-SH (AID 661); conditions: SK-N-SH caspase-3 activation, qHTS; caspase-3 activation: at 91.7 µM (top of the series), DMSO as zero, staurosporine as full
# In short: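 Caspase 3/7 activation was read by luminogenic substrate cleavage after 16 hour treatment of SK-N-SH cells. Signal was scaled between DMSO and 10 uM staurosporine, and concentration-response data were fitted with the Hill equation for AC50.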
# [11] = Cellular Toxicity (caspase-3) Hek293 (AID 664); conditions: HEK293 caspase-3 activation, DMSO = 0%, 100 µM tamoxifen = 100%; at 92.2 µM (top of the series);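 note: cells exposed to compound for 16 h at 37 °C before readout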
# In short: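 Concentration-response qHTS: caspase 3/7 activation measured by luminescent aminoluciferin substrate cleavage after 16 h compound exposure of Hek 293 cells. AC50 from Hill equation, with DMSO as basal and 100 uM tamoxifen as 100%.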
# [12] = Cellular Toxicity (caspase-3) NIH 3T3 (AID 666);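 note: caspase signal read after 16 h compound exposure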
# In short: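 Caspase-Glo 3/7 luminescence reported caspase activation in 1000 NIH 3T3 cells/well after 16 h compound exposure at 37 C. DMSO set basal and 100 uM tamoxifen set 100% stimulation; concentration-response modeled with the Hill equation for AC50.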
# [13] = MultiTox-Fluor Cytotoxicity Assay - LYMP1-001 - Dead Cells (AID 946); note: potency is the fitted concentration of half-maximal effect
# In short: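 Seed 2500 LYMP1-001 cells/well, incubate 5 hr at 37 C; add compound, 16 hr at 37 C; add MultiTox-Fluor reagent, 60 min RT; read dead-cell fluorescence Ex/Em=485/520. Normalize to DMSO and 15 uM tetraoctylammonium bromide.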
# [14] = Cell Viability - LYMP1-003 - Assay at 24 hr (AID 963); note: potency is the fitted concentration of half-maximal effect
# In short: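 Concentration-response qHTS: ATP loss measured by CellTiter-Glo luminescence after 24 h compound exposure at 37 C. Cells were LYMP1-003 human lymphoblastoid, 2500 per well. AC50 derived via standard Hill equation modeling.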
# [15] = Cell Viability - LYMP2-007 (AID 979);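 note: cells exposed to compound for 24 h before reading; nearly all actives have a fitted effect of over 60% in size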; note: potency is the fitted concentration of half-maximal effect
# In short: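 AC50 values come from Hill-equation fits of luminescent intracellular ATP (CellTiter-Glo, 30 min, room temperature) following 24 h compound exposure at 37 C. Cells: LYMP2-007 lymphoblastoid line, 2500 per well, in complete culture medium.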
# [16] = Cell Viability - LYMP1-002 - Assay at 24 hr (AID 993); note: potency is the fitted concentration of half-maximal effect
# In short: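 qHTS cytotoxicity at 24 h: CellTiter-Glo ATP luminescence in lymphoblastoid line LYMP1-002 incubated with compound at 37 °C. Concentration-response modeled with the Hill equation for AC50; tetraoctylammonium bromide served as positive control.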
# [17] = qHTS assay for small molecule agonists of the antioxidant response element (ARE) signaling pathway measured by Nrf2-dependant transcriptional activity - cell viability counter screen (AID 720653; active = well fitted curve in the direction sought with a large enough effect in the repeat runs; an effect the other way counts as inactive or inconclusive); conditions: ARE-bla HepG2 viability, CellTiter-Glo ATP luminescence, 16 h; max response: hits give low values
# In short: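 ARE-bla HepG2 cells (2,000/well) rested 5 hrs at 37C/5% CO2, then exposed to compounds in DMSO for 16 hrs. Viability was read in the same wells as intracellular ATP by luminescence, 30 min at room temperature after reagent addition.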
# [18] = Cell Viability - NIH 3T3 (AID 541); conditions: NIH 3T3 cell viability, qHTS; activity change, negative = cytotoxicity: at 92.2 µM (top of the series); note: nearly all actives have a fitted effect of over 25% in size; note: potency is the fitted concentration of half-maximal effect
# In short: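 Intracellular ATP (CellTiter-Glo luminescence, 20 min at room temperature) measured after 40 hr compound exposure at 37 °C of 1000 NIH 3T3 mouse fibroblasts/well in complete medium; AC50 derived by Hill-equation modelling of qHTS concentration-response curves.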
# [19] = target: Cytochrome P450 3A4 (Homo sapiens) (UniProt P08684); experiment: qHTS Assay for Inhibitors and Substrates of Cytochrome P450 3A4 (AID 884); note: nearly all actives have a fitted effect of over 50% in size
# Chain of Cytochrome P450 3A4 (Homo sapiens) (P08684 whole entry, looked up): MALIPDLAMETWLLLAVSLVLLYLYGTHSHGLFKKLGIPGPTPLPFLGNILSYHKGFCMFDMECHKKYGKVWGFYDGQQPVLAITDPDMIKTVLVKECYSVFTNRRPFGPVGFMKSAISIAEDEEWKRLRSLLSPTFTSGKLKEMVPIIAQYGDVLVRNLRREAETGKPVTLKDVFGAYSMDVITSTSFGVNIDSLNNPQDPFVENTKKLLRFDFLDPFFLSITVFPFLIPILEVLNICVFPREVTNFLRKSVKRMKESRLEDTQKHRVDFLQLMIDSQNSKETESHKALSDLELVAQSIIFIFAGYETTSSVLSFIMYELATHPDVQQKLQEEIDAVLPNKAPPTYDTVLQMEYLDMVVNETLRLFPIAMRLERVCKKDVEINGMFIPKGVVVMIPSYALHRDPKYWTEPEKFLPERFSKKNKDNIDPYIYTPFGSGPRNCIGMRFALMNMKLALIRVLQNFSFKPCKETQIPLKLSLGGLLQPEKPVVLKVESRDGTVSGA
# In short: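 Luminescent readout of luciferin produced by CYP3A4 (20 nM) dealkylation of Luciferin-PPXE, 25 uM (its KM). NADPH-driven reaction ran 60 min at RT after 10 min compound preincubation; data scaled to 57 uM ketoconazole as 100% inhibition.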
# [20] = Cell Viability - LYMP2-003 (AID 965);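 note: cells exposed to compounds for 24 h before reading; nearly all actives have a fitted effect of over 50% in size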; note: potency is the fitted concentration of half-maximal effect
# In short: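 qHTS, human lymphoblastoid line, 2500 cells/well, complete medium. 24 h drug, 37 C. ATP-based luminescent readout; Hill-fit AC50.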
smiles,measurement,setting,value
Oc1ccc2cc(SSc3ccc4cc(O)ccc4c3)ccc2c1,Potency,[1],36.7 µM (active)
same,Potency,[2],> 92 µM
same,Potency,[3],38.3 µM (active)
same,Potency,[4],50.1 µM (active)
same,Potency,[5],inactive
same,Potency,[6],inactive
same,Potency,[7],inactive
same,outcome,[8],inactive
same,caspase-3 activation,[9],-1.21%
same,caspase-3 activation,[10],10.2%
same,caspase-3 activation,[11],15.1%
same,Potency,[12],inactive
same,Potency,[13],inactive
same,Potency,[14],50.1 µM (active)
same,Potency,[15],39.8 µM (active)
same,Potency,[16],50.1 µM (active)
same,max response,[17],-8.42%
C/C=C1\C(=O)C[C@H]2[C@@H]3CCC4=CC(=O)CC[C@]4(C)[C@H]3CC[C@]12C,Potency,[2],> 92 µM
same,Potency,[3],> 92 µM
same,"activity change, negative = cytotoxicity",[18],-149% (active)
same,Potency,[4],39.8 µM (active)
same,Potency,[5],inactive
same,Potency,[6],inactive
same,Potency,[7],inactive
same,caspase-3 activation,[9],1.02%
same,caspase-3 activation,[10],1.31%
same,Potency,[12],inactive
same,Potency,[19],inactive
same,Potency,[13],50.1 µM (active)
same,Potency,[14],inactive
same,Potency,[20],inactive
same,Potency,[15],inactive
same,Potency,[16],inactive
same,max response,[17],-11.4%
C=C(C)c1ccccc1,Potency,[1],> 92 µM
same,Potency,[2],> 92 µM
same,Potency,[3],> 92 µM
same,Potency,[18],inactive
same,Potency,[4],inactive
same,Potency,[5],inactive
same,Potency,[6],inactive
same,Potency,[7],inactive
same,outcome,[8],inactive
same,caspase-3 activation,[9],0.545%
same,caspase-3 activation,[10],0.438%
same,caspase-3 activation,[11],0.697%
same,Potency,[12],inactive
same,Potency,[13],inactive
same,Potency,[14],inactive
same,Potency,[20],inactive
same,Potency,[15],inactive
same,Potency,[16],inactive
same,max response,[17],-8.93%
O=C1OC(O)C(C(Cl)Cl)=C1Cl (stereo unspecified),Potency,[1],21.3 µM (active)
same,Potency,[7],inactive
same,outcome,[8],inactive
same,caspase-3 activation,[11],0.823%
same,Potency,[12],inactive
same,Potency,[19],inactive
same,Potency,[20],15.8 µM (active)
same,Potency,[15],25.1 µM (active)
same,max response,[17],-27.5%
CO[C@H]1/C=C/O[C@@]2(C)Oc3c(C)c(O)c4c(O)c(c5c(c4c3C2=O)NC2(CCN(CC(C)C)CC2)N=5)=NC(=O)/C(C)=C\C=C\[C@H](C)[C@H](O)[C@@H](C)[C@@H](O)[C@@H](C)[C@H](OC(C)=O)[C@@H]1C,Potency,[2],> 92 µM
same,Potency,[3],> 92 µM
same,Potency,[18],20 µM (active)
same,Potency,[5],inactive
same,Potency,[6],inactive
same,Potency,[7],inactive
same,outcome,[8],inactive
same,caspase-3 activation,[9],0.833%
same,caspase-3 activation,[10],5.74%
same,caspase-3 activation,[11],-2.49%
same,Potency,[12],inactive
same,Potency,[14],inactive
same,Potency,[20],inactive
same,Potency,[15],inactive
same,Potency,[16],inactive
same,max response,[17],-17.5%
O=C(OCC(COC(=O)c1ccccc1)(COC(=O)c1ccccc1)COC(=O)c1ccccc1)c1ccccc1,Potency,[1],> 92 µM
same,Potency,[2],> 92 µM
same,Potency,[3],> 92 µM
same,Potency,[18],inactive
same,Potency,[4],inactive
same,Potency,[5],inactive
same,Potency,[6],inactive
same,Potency,[7],inactive
same,outcome,[8],inactive
same,caspase-3 activation,[9],-0.308%
same,caspase-3 activation,[10],-0.121%
same,caspase-3 activation,[11],2.36%
same,Potency,[12],inactive
same,Potency,[19],inactive
same,Potency,[13],inactive
same,Potency,[14],inactive
same,Potency,[20],inactive
same,Potency,[15],inactive
same,Potency,[16],inactive
same,max response,[17],3.26%
c1ccc2c(c1)-c1cccc3c1c-2cc1ccccc13,Potency,[1],> 92 µM
same,Potency,[2],> 92 µM
same,Potency,[3],> 92 µM
same,Potency,[5],inactive
same,Potency,[6],inactive
same,Potency,[7],inactive
same,outcome,[8],inactive
same,caspase-3 activation,[9],-0.695%
same,caspase-3 activation,[10],2.25%
same,caspase-3 activation,[11],-2.54%
same,Potency,[12],inactive
same,Potency,[19],inactive
same,Potency,[13],inactive
same,Potency,[14],inactive
same,Potency,[20],inactive
same,Potency,[15],inactive
same,Potency,[16],inactive
same,max response,[17],-12.4% and -4.83%

# From PubChem BioAssay (NCATS)
